Among the test systems are RPMI-8226 leukemia; OVCAR-8 ovarian; OVCAR-5 ovarian; OVCAR-4 ovarian; SK-OV-3 ovarian; IGROV1 ovarian; OVCAR-3 ovarian; HS 578T breast; NCI/ADR-RES ovarian; T-47D breast.
What all share (assay): NCI-60 one-dose screen, 48 h (100 = growth as untreated, 0 = no growth, -100 = all killed)
Holding throughout (conditions): 10 µM unless noted

Compounds without any hit were thinned out: in the full panel of roughly 83,000, 20% have a hit.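 Each cell line was grown in a 96-well plate and treated with one concentration of compound for 48 hours. Values below 10 were considered active.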 Values without a mark were called inactive. Active and inactive are the calls of the source.

Consider `O=C(CCc1nnc2sc(COc3ccccc3)nn12)c1nc2ncccc2[nH]1`, for which the growth is 140% in the test with RPMI-8226 leukemia; 98.9% with OVCAR-8 ovarian; 98.4% in the test on OVCAR-5 ovarian; 100% with OVCAR-4 ovarian; 94.7% with SK-OV-3 ovarian; 87.2% with IGROV1 ovarian. In addition, the growth with OVCAR-3 ovarian is 108%; in the test on HS 578T breast, 79%; in the test on NCI/ADR-RES ovarian, 106%; in the test with T-47D breast it was 92.7%.
Regarding `CC(C)CCNCC(O)Cn1c2ccccc2c2ccccc21` (stereo not given), the growth is -24% (active) in the test on RPMI-8226 leukemia; 6.95% (active) in the test with OVCAR-8 ovarian; 41.3% in the test on OVCAR-5 ovarian; 21.8% with OVCAR-4 ovarian; 28.5% in the test on SK-OV-3 ovarian; 10.3% in the test with IGROV1 ovarian. Also, the growth with OVCAR-3 ovarian is -36.2% (active); in the test on HS 578T breast, 24.3%; in the test on NCI/ADR-RES ovarian, 20%; in the test on T-47D breast, 12.2%.
For the compound `COc1ccc(Nc2nc(N/N=C/c3ccc(O)cc3)nc(Nc3ccc([N+](=O)[O-])cc3)n2)cc1`, the growth was 99.7% with RPMI-8226 leukemia; 100% with OVCAR-8 ovarian; 109% in the test on OVCAR-5 ovarian; 111% with OVCAR-4 ovarian; 112% in the test on SK-OV-3 ovarian; 121% in the test with IGROV1 ovarian. For the same compound, the growth in the test with OVCAR-3 ovarian was 124%; in the test on HS 578T breast, 110%; in the test on NCI/ADR-RES ovarian it was 109%; in the test on T-47D breast, 109%.
`Nc1ncnc(N)c1NC(=O)c1ccc(OCc2ccccc2)cc1`: the growth is 105% with RPMI-8226 leukemia; 102% with OVCAR-8 ovarian; 106% in the test with OVCAR-5 ovarian; 107% in the test with OVCAR-4 ovarian; 102% in the test with SK-OV-3 ovarian; 106% in the test with IGROV1 ovarian. The growth is 110% in the test with OVCAR-3 ovarian, 103% in the test on HS 578T breast, 113% in the test on NCI/ADR-RES ovarian and 96% in the test on T-47D breast.
In the case of `COc1ccc(C2C3=C(COC3=O)N(CCO)c3cc4c(cc32)CCC4)cc1OC` (stereo not given), the growth was 33.4% with RPMI-8226 leukemia; 26.7% in the test with OVCAR-8 ovarian; 57.3% with OVCAR-5 ovarian; 28.3% with OVCAR-4 ovarian; 24.8% in the test on SK-OV-3 ovarian; 24.2% in the test on IGROV1 ovarian. Besides, the growth with OVCAR-3 ovarian was -18.6% (active); with HS 578T breast, 21.1%; with NCI/ADR-RES ovarian, 31.3%; in the test on T-47D breast, 22.6%.
For `O=C(Nc1ccc(Cl)cc1F)c1cc(F)ccc1O`, the growth is -23% (active) in the test on RPMI-8226 leukemia; 9.44% (active) with OVCAR-8 ovarian; 27.8% with OVCAR-5 ovarian; 11.2% with OVCAR-4 ovarian; -4.5% (active) in the test with SK-OV-3 ovarian; 17.5% in the test with IGROV1 ovarian. The growth with OVCAR-3 ovarian was 9.51% (active); with HS 578T breast, 1.1% (active); with NCI/ADR-RES ovarian it was 7.19% (active); in the test on T-47D breast, -8.15% (active).
As to `CN(C)CCCNCc1ccc(-c2ccc(F)c(Cl)c2)o1`, the growth with RPMI-8226 leukemia is -26.3% (active); with OVCAR-8 ovarian, 59.3%; in the test with OVCAR-5 ovarian it was 65.3%; with OVCAR-4 ovarian it was 59.6%; with SK-OV-3 ovarian, 73.1%; in the test on IGROV1 ovarian, 31.6%. Besides, the growth with OVCAR-3 ovarian was 34.3%; with HS 578T breast it was 57.6%; with NCI/ADR-RES ovarian, 53.8%; with T-47D breast, 23.2%.
Consider `O=C(N/N=C/c1ccccc1O)C(=O)Nc1ccc(F)cc1`, for which the growth with RPMI-8226 leukemia is 52.2%; with OVCAR-8 ovarian it was 38.7%; in the test on OVCAR-5 ovarian, 64.8%; in the test with OVCAR-4 ovarian, 27.2%; in the test with SK-OV-3 ovarian it was 59.1%; in the test on IGROV1 ovarian, 53%. The growth in the test on OVCAR-3 ovarian is 27.7%; in the test with HS 578T breast it was 74.6%; in the test on NCI/ADR-RES ovarian it was 18.1%; in the test with T-47D breast, 52.6%.
On to `Cc1nc(Nc2ccccn2)sc1C(=O)/C=C/c1ccc(Cl)cc1`, for which the growth is 12% in the test on RPMI-8226 leukemia; 10.1% in the test on OVCAR-8 ovarian; 38.7% with OVCAR-5 ovarian; 54% with OVCAR-4 ovarian; 26.9% in the test on SK-OV-3 ovarian; 13.9% in the test with IGROV1 ovarian. Moreover, the growth with OVCAR-3 ovarian was -23.2% (active); in the test with HS 578T breast it was 18.5%; in the test on NCI/ADR-RES ovarian, 3.2% (active); with T-47D breast it was 58.1%.
For `COc1ccc(/C=C2\SC(=Nc3ccccc3)NC2=O)cc1`, the growth is -50.9% (active) in the test with RPMI-8226 leukemia; -81.2% (active) in the test on OVCAR-8 ovarian; -77.8% (active) in the test with OVCAR-5 ovarian; -49.4% (active) in the test on OVCAR-4 ovarian; -54.1% (active) with SK-OV-3 ovarian; -78.2% (active) in the test with IGROV1 ovarian. The growth was -69.4% (active) in the test on OVCAR-3 ovarian, -47.5% (active) with HS 578T breast, -8.71% (active) in the test with NCI/ADR-RES ovarian and -72.8% (active) in the test on T-47D breast.
Regarding `Cc1cc(Nc2ccc(OCc3ccccc3)cc2)nc2cc(O)ccc12`, the growth in the test on RPMI-8226 leukemia is 6.65% (active); in the test with OVCAR-8 ovarian, 57.1%; in the test on OVCAR-5 ovarian it was 84.3%; in the test with OVCAR-4 ovarian, 44.5%; in the test on SK-OV-3 ovarian, 86.9%; in the test with IGROV1 ovarian it was 60.5%. The growth is 41.3% in the test on OVCAR-3 ovarian, 106% in the test on HS 578T breast, 75.7% with NCI/ADR-RES ovarian and 69.8% with T-47D breast.
Turning to `Cc1ccc(C)c(-c2csc(Nc3ccc(C)c(C)c3)n2)c1`, the growth with RPMI-8226 leukemia was 2.64% (active); in the test with OVCAR-8 ovarian, 54.5%; with OVCAR-5 ovarian it was 94%; with OVCAR-4 ovarian it was 54.5%; in the test on SK-OV-3 ovarian it was 77.8%; in the test with IGROV1 ovarian, 81%. For the same compound, the growth is 67.4% in the test with OVCAR-3 ovarian, 57.9% in the test with HS 578T breast, 54.2% in the test with NCI/ADR-RES ovarian and 39.3% in the test with T-47D breast.
With `Oc1c(CN2CCN(c3ccccc3F)CC2)cc(Br)c2cccnc12`, the growth is -0.421% (active) in the test with RPMI-8226 leukemia; -49% (active) in the test with OVCAR-8 ovarian; -19.3% (active) in the test with OVCAR-5 ovarian; -81% (active) in the test with OVCAR-4 ovarian; -8.19% (active) in the test with SK-OV-3 ovarian; -34.1% (active) in the test with IGROV1 ovarian. Also, the growth in the test on OVCAR-3 ovarian is -86% (active); in the test with HS 578T breast it was -10.3% (active); with NCI/ADR-RES ovarian, 23.8%; in the test on T-47D breast, 14.3%.
Turning to `Clc1ccc(Nc2nnc(-c3ccc4c(c3)OCO4)o2)cc1`, the growth with RPMI-8226 leukemia was 91.1%; in the test on OVCAR-8 ovarian, 94.2%; in the test on OVCAR-5 ovarian, 104%; in the test with OVCAR-4 ovarian, 102%; in the test with SK-OV-3 ovarian it was 102%; in the test on IGROV1 ovarian, 101%. Moreover, the growth with OVCAR-3 ovarian is 114%; in the test on HS 578T breast it was 109%; in the test on NCI/ADR-RES ovarian, 98.6%; in the test with T-47D breast, 82.5%.

For the origin of these results see PubChem BioAssay (NCI).
